# Source: PubChem BioAssay AID1511 (Johns Hopkins Ion Channel Center, 2009)
# About 1,600 (0.52%) of roughly 310,000 compounds were called active. This excerpt belongs to a sample that is enriched for actives. Values without a mark were called inactive.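 The calls were made as follows: active = activation above the mean of controls blocked by dofetilide plus 5 SD; inactive = the rest.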
# Molecular target: Voltage-gated inwardly rectifying potassium channel KCNH2 (Homo sapiens) (UniProt Q12809)
# Test: compounds relieving dofetilide block of hERG – cell-based, CHO-hERG, FluxOR thallium flux, dofetilide IC70, primary screen (AID 1511);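 also: thallium influx through hERG after potassium depolarization seen as dye fluorescence rise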
# Conditions: dofetilide IC70 present, at 10 µM, hits give high values
# Sequence of Voltage-gated inwardly rectifying potassium channel KCNH2 (Homo sapiens) (Q12809 whole entry, looked up): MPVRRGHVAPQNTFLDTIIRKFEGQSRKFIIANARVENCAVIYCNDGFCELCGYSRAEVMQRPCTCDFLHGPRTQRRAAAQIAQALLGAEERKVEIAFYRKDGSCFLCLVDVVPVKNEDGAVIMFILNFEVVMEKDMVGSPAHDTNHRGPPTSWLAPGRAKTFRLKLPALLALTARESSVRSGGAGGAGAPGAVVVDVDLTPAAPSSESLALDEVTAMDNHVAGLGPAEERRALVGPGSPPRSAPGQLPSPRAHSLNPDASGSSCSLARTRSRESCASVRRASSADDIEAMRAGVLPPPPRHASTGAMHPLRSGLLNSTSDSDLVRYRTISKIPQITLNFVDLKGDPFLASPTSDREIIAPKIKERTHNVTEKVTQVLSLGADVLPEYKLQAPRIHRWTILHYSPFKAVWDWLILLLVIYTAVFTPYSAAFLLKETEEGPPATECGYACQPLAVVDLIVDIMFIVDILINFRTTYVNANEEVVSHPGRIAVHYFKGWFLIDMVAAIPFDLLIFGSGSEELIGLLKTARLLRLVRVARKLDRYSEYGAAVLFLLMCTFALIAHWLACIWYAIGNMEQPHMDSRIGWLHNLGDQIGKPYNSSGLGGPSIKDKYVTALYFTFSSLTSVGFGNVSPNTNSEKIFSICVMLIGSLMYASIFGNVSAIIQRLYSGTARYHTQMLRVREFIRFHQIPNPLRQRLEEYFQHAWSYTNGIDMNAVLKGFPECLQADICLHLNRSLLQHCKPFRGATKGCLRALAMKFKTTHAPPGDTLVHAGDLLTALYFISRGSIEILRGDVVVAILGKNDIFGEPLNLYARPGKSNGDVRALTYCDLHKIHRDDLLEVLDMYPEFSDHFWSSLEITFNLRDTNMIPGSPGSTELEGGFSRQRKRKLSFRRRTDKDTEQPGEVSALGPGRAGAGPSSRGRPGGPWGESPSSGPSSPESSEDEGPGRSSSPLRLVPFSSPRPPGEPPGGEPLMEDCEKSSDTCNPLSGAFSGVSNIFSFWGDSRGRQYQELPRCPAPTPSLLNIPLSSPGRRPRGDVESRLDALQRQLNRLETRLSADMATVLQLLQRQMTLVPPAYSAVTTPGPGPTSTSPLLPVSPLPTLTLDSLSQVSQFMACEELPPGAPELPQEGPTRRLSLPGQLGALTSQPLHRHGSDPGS
row,Compound,"activation (rescue from dofetilide block), less the hit threshold"
1,CC(C)C(=O)Nc1ccc(C(=O)NNC(=O)c2cccs2)cc1,-4.59%
2,COc1cc(OC)cc(/C(N)=N/O)c1,-15.6%
3,CCC1(C)Cc2c(sc3nc4n(c(=O)c23)CCCS4)CO1 (stereo unspecified),-3.92%
4,CCOc1ccc2nc(/N=C/c3nc(-c4ccccc4)oc3O)sc2c1,17.1% (active)
5,Cc1nn(-c2cc(Cl)ccc2N)c(=O)c2ccccc12,7.47% (active)
6,C=CCN1C(=O)C(Cc2ccc(OCC)cc2)SC1=Nc1ccc(C(=O)O)cc1 (stereo unspecified),5.1% (active)
7,Cc1c(NC(=O)C(C)Oc2cccc(Cl)c2)c(=O)n(-c2ccccc2)n1C (stereo unspecified),-2.29%
8,CC1CCCCC1NC(=O)c1cn(C)c2ccc(S(=O)(=O)N3CCOCC3)cc2c1=O (stereo unspecified),-5.24%
9,O=C(COC(=O)c1ccco1)NCc1ccc(Cl)cc1,-0.71%
10,O=C(CCc1ccccc1)NCCc1cccs1,-5.64%
11,O=C(Cn1ccc2cc(S(=O)(=O)N3CCCC3)ccc21)NCc1ccccc1,-5.85%
12,S=c1[nH]c(-c2cccs2)cn1-c1ccccc1,8.23% (active)
13,O=C(O)c1ccccc1-c1ccccc1C(=O)NCCc1ccccc1,-5.86%
14,Cc1ccc2c(c1)N(S(=O)(=O)c1cc(-c3cc(C)no3)ccc1C)CCO2,-7.78%
15,Cc1cccc(C)c1NC(=O)CCS(=O)(=O)c1cccc2nsnc12,-5.88%
16,CSc1cccc(NC(=O)CN2C(=O)COc3ccc(S(=O)(=O)N4CCOCC4)cc32)c1,-8.66%
17,COC(=O)c1sc(NC(=S)NC(=O)c2ccc(C)cc2)nc1C,7.72% (active)
18,CC(C)C(C(=O)NCc1ccco1)N(CC1CCCO1)C(=O)CNS(=O)(=O)c1ccc(F)cc1 (stereo unspecified),0.16%
19,S=c1ccc2ccccc2[nH]1,-11.4%
20,Cc1ccc(NC(=O)C(CC(=O)O)C2CCCO2)c(C)c1 (stereo unspecified),-3.96%
21,COc1ccc(/C=C2/S/C(=N/N=C3\CC4CCC3(C)C4(C)C)NC2=O)cc1 (stereo unspecified),19.7% (active)
22,Cc1cc(C)cc(NC(=O)NC2CCCCCCC2)c1,-9%
23,Cc1cc(C(=O)NCCc2ccc(Cl)cc2)c(C)o1,-9.03%
24,C=CCN1C(=O)C(Cc2cccc(Cl)c2)S/C1=N/N=C/c1ccco1 (stereo unspecified),-5.7%

row,Compound,"activation (rescue from dofetilide block), less the hit threshold"
1,O=C(O)CN(Cc1ccco1)S(=O)(=O)c1ccc(F)cc1,-6.3%
2,CC(C)(C)c1cc(P(=O)(c2ccccc2)c2ccccc2)ccc1O,-11.2%
3,COc1ccc(CC(=O)N2N=C(C)CC2(O)C(F)(F)F)cc1 (stereo unspecified),-4.8%
4,CCc1ccc(CN(C)C(=O)CCc2nnc(-c3ccc(-c4ccccc4)cc3)o2)nc1,-22.3%
5,CCCCn1c(=S)[nH]c2ccccc2c1=O,7.08% (active)
6,Cc1cc(C)c(S(=O)(=O)c2ccccc2)c(OC(=O)c2c(F)cccc2Cl)n1,8.53% (active)
7,CN(C)CCCn1c(=O)n(Cc2ccccc2)c(=O)c2c3c(sc21)CCCCC3,-10.2%
8,NC1=NN(c2cccc(C(=O)O)c2)C(=O)C1,-7.19%
9,O=C(C1CCCN1S(=O)(=O)c1ccc(Br)cc1)N1CCOCC1 (stereo unspecified),-0.78%
10,O=S(=O)(Nc1ccc2nc(-c3ccco3)[nH]c2c1)c1ccccc1,-13.3%
11,O=[N+]([O-])c1ccccc1S(=O)(=O)Nc1cccc2cccnc12,-0.19%
12,CC1CCN(C(=S)NC2CC3CCC2C3)CC1 (stereo unspecified),-8.02%
13,Cc1cc(=O)oc2c1c(C)nn2-c1ccc(Cl)cc1,-1.68%
14,CCOC(=O)C1CCN(C(=O)COc2cccc3ccccc23)CC1,-10.3%
15,Cc1cccc(C)c1NC(=O)CS(=O)CC(=O)N1CCN(c2ccccc2)CC1 (stereo unspecified),-5.6%
16,CC1(C)Cc2cccc(OCC(=O)Nc3nccs3)c2O1,7.68% (active)
17,CCCC(C(=O)N1CCOCC1)N1C(=O)C2C3C=CC(C3)C2C1=O (stereo unspecified),4.64% (active)
18,O=C(NNC(=S)NC1CCCCC1)c1ccccc1Cl,-19.3%
19,CC1(C)Cc2cccc(OCC(=O)NCc3ccccc3)c2O1,-7.06%
20,CN(c1ccccc1)S(=O)(=O)c1ccc(Cl)c(C(=O)OCC(=O)N2CCOCC2)c1,4.51%
21,O=C(NC1CCCC1)C(c1c(F)cccc1Cl)N(C(=O)c1csnn1)C1CC1 (stereo unspecified),-2.39%
22,CCN1CCc2nc(NC(=O)c3cc(F)c(F)cc3Cl)sc2C1,15.1% (active)
23,COc1ccc2cc(C(=O)NCC3CCCO3)[nH]c2c1 (stereo unspecified),-3.17%
24,COc1ccc(C(=O)N2CCCN(C)CC2)c(OC)c1,0.38%

row,Compound,"activation (rescue from dofetilide block), less the hit threshold"
1,Cc1ccc2nc(-c3ccccn3)cc(C(=O)Nc3ccc4c(c3)OCO4)c2c1,-4.32%
2,Cc1ccc(S(=O)(=O)N(CC(=O)NCc2ccco2)c2ccccc2C)cc1,-7.72%
3,Nc1nc(SCC(=O)N2CCN(S(=O)(=O)c3ccc(Cl)cc3)CC2)n[nH]1,-4.93%
4,COc1cc(NS(=O)(=O)c2ccc3ccccc3c2)c2ncccc2c1,5.48% (active)
5,CC1CCCN(C(=O)c2ccc3c(c2)C(=O)N(CCC2=CCCCC2)C3=O)C1 (stereo unspecified),-17.2%
6,O=C1CCN(CCCc2ccccc2)CCN1CCO,5.3% (active)
7,NC(=O)COc1ccc(C23CC4CC(CC(C4)C2)C3)cc1,-4.82%
8,CCOc1cc(CNn2c(C)nnc2SCC(=O)NC(C)(C)C)ccc1OCC(=O)NC(C)(C)C,-9.51%
9,Cc1ccc(CNC(=O)CCNS(=O)(=O)c2cccc3nonc23)cc1,-9.61%
10,CN(C)c1nc(=Nc2cccc(Cl)c2)ss1,40.5% (active)
11,CCSc1ccccc1C(=O)NCc1ccc(OC)cc1,0.47%
12,O=C1CCCC2=C1C(c1ccccc1)n1c(s/c(=C/c3cccc(F)c3)c1=O)=N2 (stereo unspecified),5.71% (active)
13,CCC1OC(c2ccc([N+](=O)[O-])cc2)=Nc2ccccc21 (stereo unspecified),-15.1%
14,C=CCN1C=C2C(=O)C(C)(OC(=O)CCc3ccccc3)C(=O)C=C2C=C1c1ccc(C#N)cc1 (stereo unspecified),-7.84%
15,COc1ccc(CCNC(=O)C(=O)Nc2ccc3nc4n(c(=O)c3c2)CCCCC4)cc1OC,-11.8%
16,O=C(CN(CC1CCCO1)C(=O)CNS(=O)(=O)c1ccccc1)NCc1ccccc1 (stereo unspecified),-7.03%
17,CC(C)CNC(=S)NC(=O)c1ccc(Cl)cc1,7.52% (active)
18,Cc1ccc2c(c1)nnc1nnc(SCC(=O)O)n12,1.69%
19,CC1(C)Cc2cccc(OCC(N)=O)c2O1,-3.71%
20,O=P(O)(CP(=O)(c1ccccc1)c1ccccc1)c1ccccc1,-3.04%
21,N#Cc1c(NC(=O)CSc2nc3ccccc3c(=O)n2Cc2ccco2)sc2c1CCCC2,-16.4%
22,CCOC(=O)C(=CNc1cccc(C)n1)C(=O)OCC,5.91% (active)
23,O=c1c2cc(Br)ccc2nc(-c2cccc(Cl)c2)n1O,59% (active)
24,CSc1cccc(NC(=S)N(C(C)C)C(C)c2ccccn2)c1 (stereo unspecified),-10.5%

row,Compound,"activation (rescue from dofetilide block), less the hit threshold"
1,Cc1ccc(NC(=O)Nc2cccnc2)cc1,-1.84%
2,CCOC(=O)c1c(C)oc2cc(Sc3ccccc3)c(O)c(O)c12,-5.84%
3,Cc1cccc(NC(=S)NCCN(C2CCCCC2)C2CCCC2)c1,-7.92%
4,COCCCNC(=O)/C(C#N)=C/c1c(N2CCCCCC2)nc2ccccn2c1=O,-4.19%
5,O=Cc1c(NCCc2cccc(F)c2)c2ccccc2[nH]c1=O,-6.93%
6,Cc1cccc(NC(=O)NC(=S)NC(=O)c2ccccc2)c1,-0.76%
7,O=c1c2ccccc2ncn1CCCCOc1ccccc1F,-7.18%
8,CCOC(=O)CCCN1CC(O)=C(c2nc3ccccc3s2)C1=N,-12%
9,CC(=O)N1CCc2cc(Br)cc(S(=O)(=O)CCC(=O)Nc3c(C)n(C)n(-c4ccccc4)c3=O)c21,-18%
10,CCOC(=O)N1CCN(C(=O)CN(c2ccc(C)c(C)c2)S(=O)(=O)c2ccccc2)CC1,-9.17%
11,O=C(OCC(=O)N1CCN(C(=O)c2ccco2)CC1)c1cccc(O)c1,-4%
12,CC(C)CCNC(=O)C1CCC(CNc2c(N3CCC(C)CC3)c(=O)c2=O)CC1 (stereo unspecified),-6.27%
13,CCOC(=O)c1c(NC(=S)NC)sc2c1CCCC2,28.9% (active)
14,Cc1cc2c(cc1S(=O)(=O)NCc1ccc(Cl)cc1)OCC(=O)N2,-9.71%
15,COc1ccc2c(c1)OC(O)(C(F)(F)C(F)F)CC2=O (stereo unspecified),-2.37%
16,Oc1c(Cl)cc(Cl)cc1/C=N/c1ncn[nH]1,15.4% (active)
17,COCCCn1c(Cc2csc(Nc3cccc(Cl)c3)n2)nnc1SCC(=O)OC1CCCCC1,-9.88%
18,Cc1c(CN2CCC(CO)(CCOc3ccccc3)CC2)[nH]c2ccc(Cl)cc12,-21.9%
19,CCN1CCN(C(=O)c2ccc(CN(c3ccc(C)c(C)c3)S(C)(=O)=O)cc2)CC1,-6.12%
20,Cc1ccc(S(=O)(=O)c2c[nH]c3ccc(C)cc3c2=O)cc1,-9.36%
21,Cc1cc(C)c2c(=O)[nH]c(SCC(=O)Nc3ccc(Br)cc3)nc2n1,-11.1%
22,COC(=O)c1cccc(-n2[nH]nnc2=S)c1,-7.53%
23,C=Cn1cc[n+](CC(=O)c2ccc(OC)c(OC)c2)c1,-13.3%
24,Cc1ccc(N(CC(=O)Nc2cc(C)cc(C)c2)S(=O)(=O)c2cccc3nonc23)cc1,4.86% (active)
